# Screening results (PubChem BioAssay)
# An excerpt weighted towards active compounds, which were near 3.8% of everything screened.
# tim23-1 inh: tim23-1 yeast growth inhibition | S. cerevisiae tim23-1 growth, BacTiter-Glo luminescence, 24 h | inhibition, % at 20 µM | actives 1.3% (n = 330,000) | AID 463212;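 active = growth inhibition of the mutant yeast at or above 50%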;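 also: temperature-sensitive mutant grown at 25 °C; plate controls were DMSO-treated mutant yeast for no effect and medium wells lacking yeast for full effect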
# NLRP3 yeast inh: blocks the NALP3 inflammasome reconstituted in yeast. actives 0.39% (n = 330,000). Yeast reconstituted NLRP3/ASC/caspase-1, beta-gal luminescence, 24 h. AID 2825. inhibition, % at 10 µM;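 active = inhibition of 50% or more; inactive = inhibition below 50%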;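 also: plate controls were induced DMSO wells for no effect and uninduced yeast grown without galactose for full effect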
# TIM10 inh: growth inhibitors of TIM10 yeast strain. S. cerevisiae TIM10 strain growth, BacTiter-Glo luminescence, 24 h. inhibition, % at 10 µM. actives 1.4% (n = 330,000);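 active = inhibition of 40% or more at the single tested concentration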;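 also: wild-type TIM10 isogenic control strain grown at permissive 25 °C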
# Yeast superoxide: yeast age-related superoxide inhibition as caloric restriction mimetic | S. cerevisiae aged cells, superoxide DHE fluorescence; stronger effect = lower value | actives 0.18% (n = 330,000) | superoxide response (% of plate mean), % at 10 µM;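 active = superoxide response under a set limit, about three screen SD below normal, cut at about 65% in these data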;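 also: yeast aged for seven days with compound at 30 °C before DHE staining; 100% = average MFI of all compound-treated wells on the plate with controls excluded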
# tim10-1 inh: tim10-1 yeast growth inhibition. S. cerevisiae tim10-1 ts strain growth, BacTiter-Glo, 24 h. inhibition, % at 20 µM. actives 2.2% (n = 330,000). AID 463190;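 active = inhibition of at least 40%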;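 also: mutant grown at 25 °C; 0% = DMSO wells with yeast and 100% = wells holding no yeast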
# tim10-1 conf: tim10-1 yeast growth inhibition, confirmed; shares compounds with tim10-1 inh; S. cerevisiae tim10-1 ts strain growth, BacTiter-Glo, 24 h; inhibition, % at 20 µM; actives 56% (n = 7,400); AID 463213;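 active = inhibition of yeast growth at or above a set limit in either of two repeat tests at 20 µM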;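 also: tim10-1 mutant grown at permissive 25 °C to find synthetic lethal compounds; 0% = DMSO yeast wells and 100% = medium wells without yeast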
# Numbers without * were called inactive; . = no result given.
SMILES,tim23-1 inh,NLRP3 yeast inh,TIM10 inh,Yeast superoxide,tim10-1 inh,tim10-1 conf
Cc1cccc(C#Cc2ccccc2)n1,-7.1,16.3,5.5,83.7,1.4,.
COc1ccc(C(=O)/C=C2/c3ccccc3CC(C)(C)N2C)cc1,39.0,13.1,20.4,109.3,46.7*,26.8
CC1=NN(C(=O)c2ccc(Cn3nc(C)c(Br)c3C)cc2)C(O)(C(F)(F)F)C1 (configuration not stated),33.5,6.6,26.6,99.1,41.1*,21.9
CC(C)C(=O)Nc1c(C(=O)N2CCN(c3ncccn3)CC2)oc2ccccc12,19.3,20.3,8.2,109.8,8.9,.
COC(=O)C1=C(C(=O)OC)C(c2cc(Br)ccc2O)c2sc(=O)[nH]c2S1 (configuration not stated),.,.,.,100.3,.,.
CCOc1cc(/C=C2\N=C(C)OC2=O)cc(Br)c1OCC(=O)OC,26.3,-0.2,15.8,97.1,43.7*,10.2
Cc1coc2cc3oc(=O)c4c(c3cc12)CCCC4,16.5,12.4,-2.3,94.5,4.7,.
Cc1oc2c(C)c3oc(=O)c4c(c3cc2c1C)CCCC4,36.3,10.4,26.7,114.4,54.4*,54.5*
Cc1ccc(/C=C2/N=C(c3ccccc3)NNC2=O)cc1,22.7,10.8,15.2,98.1,12.4,.
O=C1NC(=O)/C(=C/c2ccccc2OCc2ccccc2)S1,20.3,18.1,39.7,106.1,46.0*,36.7*
N/C(=N\OC(=O)c1ccc(Cl)cc1Cl)c1ccncc1,19.4,23.4,0.2,112.4,1.4,.
Cc1[nH]n(-c2ccccc2)c(=O)c1N=Nc1c(O)cc(S(=O)(=O)N(C)C)c2ccccc12,44.4,19.8,29.7,85.1,42.7*,21.2
Cc1ccc(CNc2ncnc(N)c2[N+](=O)[O-])cc1,13.8,11.1,-7.3,99.8,17.1,.
CCc1ccc(/C=C2/C(=O)N(C)C(=S)N2CC(=O)OC)s1,46.0,8.0,39.1,100.1,42.7*,44.2*
CCOC(=O)N1CCC(n2c(SCC(=O)NCc3ccccc3)nc3ccccc3c2=O)CC1,31.7,10.4,25.1,100.2,43.4*,20.9
O=C(O)CC1(CC(=O)Nc2cc(C(F)(F)F)cc(C(F)(F)F)c2)CCCCC1,22.7,12.4,13.2,107.9,14.7,.
CCOC(=O)c1ccc(NC(=O)NNC(=O)CCc2ccc(OC)cc2)cc1,-8.7,16.3,-3.4,96.6,-4.3,.
Clc1ccc2[nH]c3c(N4CCC5(CC4)OCCO5)ncnc3c2c1,21.7,19.8,3.3,109.3,21.3,.
CCOC(=O)c1c(C)[nH]c(C)c1C(=O)COC(=O)c1ccc(Cl)c(S(N)(=O)=O)c1,9.3,9.4,-0.1,97.1,-2.4,.
O=C(COC(=O)Cc1ccc(Br)cc1)NCc1ccc(F)cc1,15.1,1.5,4.8,116.3,-1.2,.
CCOc1ccccc1OCCCC(=O)N1CCN(S(=O)(=O)c2ccc(C)cc2C)CC1,25.6,12.9,10.4,84.1,0.3,.
CC(C)Oc1ccc(C(=O)NC2(C(F)(F)F)NC(=O)N(CCCc3ccccc3)C2=O)cc1 (configuration not stated),42.7,4.6,4.0,117.0,42.8*,30.4
Cc1ccc(/C(N)=N/OC(=O)N2CCOCC2)cc1,29.0,17.7,30.5,106.4,58.4*,46.1*
COc1ccccc1N(C)S(=O)(=O)c1ccc(C(=O)N(C)Cc2ccc(Cl)s2)cc1,27.1,23.4,-0.5,85.8,-0.7,.
CCCCn1nnnc1SCC(=O)c1cc(Cl)ccc1OC,38.7,27.4,16.5,100.3,52.1*,32.8*
COc1cccc(CNC(=S)Nc2cc(OC)ccc2OC)c1,13.6,-34.0,11.3,107.0,45.0*,25.4
O=C(CCl)Nc1cccc(S(=O)(=O)N2CCCCCC2)c1,48.1,-6.7,19.9,97.1,40.7*,33.6*
CN(CC(=O)Nc1ccc(S(=O)(=O)N2CCCC2)cc1)Cc1ccc(Cl)cc1Cl,32.9,-4.5,3.0,92.4,46.2*,22.0
C=C(C)C1Cc2c(C)nn(-c3nc(C)cc(C)n3)c2C1 (configuration not stated),24.3,-8.8,10.8,99.9,42.4*,23.0
COc1ccc(CCNc2c([N+](=O)[O-])ncn2C)cc1OC,6.1,6.3,3.9,105.1,7.6,.
